High-throughput results (PubChem)
RE007 growth inh – less growth of the S. pombe RE007 Vpr strain; AID 651644; S. pombe RE007 Vpr strain, BacTiter-Glo ATP luminescence, 24 h; Potency, µM (doses to about 92.2 µM), without a hit: top-dose activity change, negative = less growth, hits mostly inhibitors; actives 0.21% (n = 360,000); active = well fitted falling curve with a large enough effect; inconclusive = small, poorly fitted or top-dose-only effect; inactive = no such curve, though single readings can be large or run the other way; note: nearly all actives have a fitted effect of over 50% in size
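Fission yeast RE007 carrying one integrated HIV-1 vpr copy, seeded at OD 0.01 in PMG+AL medium with 23 nL pinned compound. Grown 24 h at 30 degrees; viability read by BacTiter-Glo luminescence after 5 min.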
LmPK inhibitor – blocks Leishmania mexicana pyruvate kinase activity; actives 0.37% (n = 290,000); purified LmPK, Kinase-Glo ATP luminescence, 1 h; Potency, µM (highest dose often 57.5 µM), inactives show top-dose activity change, negative = inhibition, most hits filed as inhibitors; AID 1721; Q27686
Target sequence (Q27686 whole entry, looked up): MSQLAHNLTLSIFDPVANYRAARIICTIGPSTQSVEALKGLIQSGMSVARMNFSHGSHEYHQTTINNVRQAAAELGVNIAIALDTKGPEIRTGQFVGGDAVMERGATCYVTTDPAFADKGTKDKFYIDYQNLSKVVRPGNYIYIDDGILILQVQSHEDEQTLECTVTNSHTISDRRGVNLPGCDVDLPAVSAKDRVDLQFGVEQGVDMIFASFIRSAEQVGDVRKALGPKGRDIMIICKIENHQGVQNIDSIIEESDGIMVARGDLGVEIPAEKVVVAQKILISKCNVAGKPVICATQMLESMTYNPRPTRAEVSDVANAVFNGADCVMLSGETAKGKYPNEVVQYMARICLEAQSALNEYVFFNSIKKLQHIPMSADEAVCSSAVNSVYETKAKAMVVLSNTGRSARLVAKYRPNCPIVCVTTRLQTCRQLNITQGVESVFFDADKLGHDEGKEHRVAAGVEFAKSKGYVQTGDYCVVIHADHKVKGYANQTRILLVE
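Pyruvate kinase activity monitored as ATP production (luciferase luminescence). Conditions: 0.1 nM enzyme, 0.5 mM PEP, 0.1 mM ADP, 1 h, RT; normalized against uninhibited and no-enzyme wells.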
AMA1-RON2 inh – AMA1-RON2 (P. falciparum) interaction inhibition; AlphaScreen AMA1-biotinylated RON2 peptide binding; actives 0.2% (n = 360,000); AID 720542; Potency, µM (top dose mostly 58.2 µM), for the others: at the top dose activity change, negative = inhibition, usual class: inhibitors;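 note: 0% = vehicle wells and -100% = peptide control; nearly all actives have a fitted effect of over 45% in size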
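AMA1 (3D7) with his tag at 25 nM final met compounds first, then biotinylated RON2 peptide at 25 nM; detection used donor plus acceptor beads, 10 µg/mL apiece, read by AlphaScreen after 30 min at room temperature.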
TbPYK inhibitor – T. brucei pyruvate kinase inhibition. TbPYK enzyme, Kinase-Glo Plus ATP luminescence, 45 min. Q57TT1. Potency, µM (series often up to 76.8 µM), for inactives: at the highest dose activity, negative = inhibition, actives largely listed as inhibitors. actives 0.12% (n = 410,000); note: nearly all actives have a fitted effect of over 50% in size
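Glycolytic pyruvate kinase of T. brucei was incubated with substrate, test compound and 130 uM ADP for 45 minutes at room temperature. Luminescent Kinase-Glo Plus signal was measured after 10 minutes.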
* = called active by the depositor; [ ] = remark or other dose. Rows were chosen to be rich in hits. Some 0.68% of all compounds tested hit in one or more screens of this group. Unless noted, calls come from the whole dose curve; as a rule, active = well fitted curve in the direction sought with a large enough effect; inconclusive = small, poorly fitted or top-dose-only effect, or another doubt; inactive = no such curve, though single readings can be large; an effect the other way counts as inactive or inconclusive. Unless noted, % is set by controls: 0 for no effect and ±100 for the full control effect; potency is the fitted concentration of half-maximal effect.

How did O=C(CSc1nc2c(c(C(F)(F)F)n1)CCc1ccccc1-2)NCc1ccccc1 do in these assays?
RE007 growth inh: 3%; LmPK inhibitor: 5%; AMA1-RON2 inh: 2%; TbPYK inhibitor: 3%

How did Cn1c(/N=C/c2cccs2)nc2ccccc21 do in these assays?
RE007 growth inh: -3%; LmPK inhibitor: 14µM*; AMA1-RON2 inh: 1%; TbPYK inhibitor: -14%

Results for COc1ccc(OCc2n[nH]c(=S)n2Cc2ccco2)cc1 ?
RE007 growth inh: 2%; LmPK inhibitor: -13%; AMA1-RON2 inh: 92%; TbPYK inhibitor: 2.8µM*

How did O=C(CC1CCCC1)N1CCN(S(=O)(=O)c2c(F)cccc2F)CC1 do in these assays?
RE007 growth inh: 5%; AMA1-RON2 inh: 0%; TbPYK inhibitor: -2%

What do the screens show for `Cc1ccc(-n2cnc3cc(NCc4cccs4)ccc32)cc1`?
RE007 growth inh: 22µM*; LmPK inhibitor: 6%; AMA1-RON2 inh: inconclusive; TbPYK inhibitor: -13%

What do the screens show for `FC(F)(F)c1ccc(Cl)c(Nc2nnc(-c3ccncc3)s2)c1`?
RE007 growth inh: 2%; AMA1-RON2 inh: 0%; TbPYK inhibitor: -9%

How did CCn1c2ccccc2c2cc(CN3CCN(Cc4cc(OC)ccc4O)CC3)ccc21 do in these assays?
RE007 growth inh: -20%; LmPK inhibitor: -7%; AMA1-RON2 inh: 13µM*; TbPYK inhibitor: -12%

What do the screens show for `CCN(CC)S(=O)(=O)c1cc(C(=O)N2CCc3ccccc32)ccc1Cl`?
RE007 growth inh: 27%; LmPK inhibitor: -3%; AMA1-RON2 inh: -21%; TbPYK inhibitor: 2%

Results for CCc1ccc(CCC(=O)Nc2sc(C)c(C)c2C(=O)OC)o1 ?
RE007 growth inh: -22%; LmPK inhibitor: -4%; AMA1-RON2 inh: 27µM*; TbPYK inhibitor: -3%

Results for Cc1cc(C)n2nc(SCC(=O)N3CCOCC3)nc2n1 ?
RE007 growth inh: -7%; AMA1-RON2 inh: -8%; TbPYK inhibitor: 1%

Results for COc1ccc(NC(=O)N2CC3(CCN(C(=O)c4c(C)noc4C)CC3)C2)cc1 ?
TbPYK inhibitor: 0%

What do the screens show for `C=CCNc1nc(NCc2ccc(N(C)C)cc2)c2sc(-c3ccccc3)cc2n1`?
RE007 growth inh: -16%; AMA1-RON2 inh: 2.8µM*; TbPYK inhibitor: 3%

How did COCCCN1C(=O)C(=O)/C(=C(/O)c2ccc3c(c2)OCCO3)C1c1ccc(C(=O)OC)cc1 (stereo not given) do in these assays?
RE007 growth inh: -3%; LmPK inhibitor: -5%; AMA1-RON2 inh: 4%; TbPYK inhibitor: -11%

How did NNCc1ccccc1 do in these assays?
RE007 growth inh: -4%; AMA1-RON2 inh: 32µM*; TbPYK inhibitor: 4%

What do the screens show for `CCCC1(C(=O)O)NC(c2ccccc2O)C2C(=O)N(c3cccc(Cl)c3)C(=O)C21` (stereo not given)?
RE007 growth inh: 7%; LmPK inhibitor: 2%; AMA1-RON2 inh: 152%; TbPYK inhibitor: 0%

What do the screens show for `C[C@H]1COC2=C1C(=O)C(=O)c1c2ccc2c1CCCC2(C)C`?
RE007 growth inh: -29%; LmPK inhibitor: 0%; AMA1-RON2 inh: 28µM*; TbPYK inhibitor: -4%

How did Cc1cc(C)c2c(=O)n(CC(=O)NC3CCCC3)sc2n1 do in these assays?
RE007 growth inh: -13%; LmPK inhibitor: -5%; AMA1-RON2 inh: -9%; TbPYK inhibitor: 10µM*

What do the screens show for `Cc1ccc(-n2c(C3CC3c3ccc(Cl)cc3)n[nH]c2=S)cc1` (stereo not given)?
RE007 growth inh: -3%; LmPK inhibitor: 7.9µM*; AMA1-RON2 inh: 48%; TbPYK inhibitor: inconclusive

Results for Cc1ccc(NS(=O)(=O)c2ccc3c(c2)CCCN3C(=O)C2CCC2)cc1Cl ?
TbPYK inhibitor: -2%

What do the screens show for `CC(Oc1ccccc1)C(=O)N=Nc1c(O)[nH]c2ccc([N+](=O)[O-])cc12` (stereo not given)?
RE007 growth inh: 2%; LmPK inhibitor: 0%; AMA1-RON2 inh: 32µM*; TbPYK inhibitor: -4%

Results for N#CCSc1nc2[nH]ncc2c(=O)n1-c1ccccc1Br ?
RE007 growth inh: -14%; LmPK inhibitor: 11µM*; AMA1-RON2 inh: -2%; TbPYK inhibitor: 13%

How did Oc1cc(O)cc(/C=C/c2ccc(O)c(O)c2)c1 do in these assays?
RE007 growth inh: -18%[18.4 µM]; AMA1-RON2 inh: 7.1µM*; TbPYK inhibitor: inconclusive

Results for S=c1sscc1-c1ccccc1 ?
RE007 growth inh: -15%; AMA1-RON2 inh: 20µM*; TbPYK inhibitor: -4%

What do the screens show for `COc1cccc(/C=N/Nc2ncnc(Cl)c2N)c1O`?
RE007 growth inh: 13%; LmPK inhibitor: -2%; AMA1-RON2 inh: -19%; TbPYK inhibitor: -7%

What do the screens show for `COc1ccc(-n2c(SCC(=O)N3CCCCC3C)nnc2-c2cccnc2)cc1` (stereo not given)?
RE007 growth inh: 5%; LmPK inhibitor: -2%; AMA1-RON2 inh: 7%; TbPYK inhibitor: -29%

How did CC(Oc1ccc(Cl)cc1)C(=O)Nc1sccc1C(N)=O (stereo not given) do in these assays?
RE007 growth inh: -9%; LmPK inhibitor: 2%; AMA1-RON2 inh: -3%; TbPYK inhibitor: -3%

Results for Cc1ncoc1C(=O)N1CCCC(N2CCN(c3cccc(C(F)(F)F)c3)CC2)C1 (stereo not given) ?
RE007 growth inh: -13%; LmPK inhibitor: -4%; AMA1-RON2 inh: 7%; TbPYK inhibitor: -1%

How did Cc1cccc(NC(=O)c2cc(S(=O)(=O)N3CCOCC3)cn2C)c1C do in these assays?
RE007 growth inh: -8%; LmPK inhibitor: 0%; AMA1-RON2 inh: -3%; TbPYK inhibitor: -4%

What do the screens show for `CN1/C(=C\C=C\C2=[N+](C)c3ccc4ccccc4c3C2(C)C)C(C)(C)c2ccccc21`?
LmPK inhibitor: 14µM*

How did COC(=O)c1ccc(O)cc1 do in these assays?
RE007 growth inh: -7%; LmPK inhibitor: -11%; AMA1-RON2 inh: 4%; TbPYK inhibitor: 10%

How did O=C(CCn1c(=O)oc2ccccc21)N1CCC2(CC1)OCCO2 do in these assays?
RE007 growth inh: 0%; LmPK inhibitor: 6%; AMA1-RON2 inh: 5%; TbPYK inhibitor: 16µM*

Results for CC(C)Oc1ccccc1/C=N/Nc1ccccc1[N+](=O)[O-] ?
RE007 growth inh: -4%; LmPK inhibitor: -2%; AMA1-RON2 inh: 7.1µM*; TbPYK inhibitor: -8%

What do the screens show for `COc1cccc(/C=C/C(=O)c2c(O)cc(C)oc2=O)c1O`?
RE007 growth inh: -28%; LmPK inhibitor: 4%; AMA1-RON2 inh: 16%; TbPYK inhibitor: -5%

How did Oc1ccc(C=NNc2ccccn2)c(O)c1 do in these assays?
RE007 growth inh: -24%; AMA1-RON2 inh: -9%; TbPYK inhibitor: -8%

What do the screens show for `Cc1scc(-c2n[nH]c(=S)n2Cc2ccccc2)c1C`?
RE007 growth inh: -8%; LmPK inhibitor: inconclusive; AMA1-RON2 inh: 4%; TbPYK inhibitor: 3.2µM*
